Reference: PubChem BioAssay (NCI)
The panel holds about 83,000 compounds, 20% with a hit somewhere; the sample as a whole holds those more often.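 Treatment: one concentration, 48 hours, 96-well format. Scoring: percent growth, with anything below 10 considered active.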 Values without a mark were called inactive. The source made the active and inactive calls.

Legend:
Test in all cases: NCI-60 one-dose screen, 48 h (100 = growth as untreated, 0 = no growth, -100 = all killed)
Details in all cases: 10 µM unless noted
NCI-H23 lung = system: NCI-H23 lung
NCI-H226 lung = system: NCI-H226 lung
NCI-H322M lung = system: NCI-H322M lung
HOP-62 NSCLC = system: HOP-62 NSCLC
NCI-H460 lung = system: NCI-H460 lung
HOP-92 NSCLC = system: HOP-92 NSCLC
NCI-H522 lung = system: NCI-H522 lung
A549/ATCC NSCLC = system: A549/ATCC NSCLC
786-0 renal = system: 786-0 renal
DU-145 prostate = system: DU-145 prostate
K-562 leukemia = system: K-562 leukemia
MALME-3M melanoma = system: MALME-3M melanoma
MDA-MB-231 breast = system: MDA-MB-231 breast
RXF 393 renal = system: RXF 393 renal
SF-268 CNS = system: SF-268 CNS
SF-295 CNS = system: SF-295 CNS
SF-539 CNS = system: SF-539 CNS
UACC-257 melanoma = system: UACC-257 melanoma
M14 melanoma = system: M14 melanoma
COLO 205 colon = system: COLO 205 colon

Structure (SMILES)	growth (NCI-H23 lung)	growth (NCI-H226 lung)	growth (NCI-H322M lung)	growth (HOP-62 NSCLC)	growth (NCI-H460 lung)	growth (HOP-92 NSCLC)	growth (NCI-H522 lung)	growth (A549/ATCC NSCLC)	growth (786-0 renal)	growth (DU-145 prostate)	growth (K-562 leukemia)	growth (MALME-3M melanoma)	growth (MDA-MB-231 breast)	growth (RXF 393 renal)	growth (SF-268 CNS)	growth (SF-295 CNS)	growth (SF-539 CNS)	growth (UACC-257 melanoma)	growth (M14 melanoma)	growth (COLO 205 colon)
CN1CCN(c2ccc(OC(F)(F)F)c(Nc3ncc4c(n3)-c3c(c(C(N)=O)nn3CCO)CC4)c2)CC1	26%	57.8%	58.1%	5.17% (active)	5.8% (active)	25.8%	-22% (active)	9.12% (active)	17%	10.2%	8.71% (active)	83.6%	32.1%	32.9%	35.6%	33.4%	3.87% (active)	47.6%	10.2%	
CNC(=O)c1cnc(C)nc1-c1cc(C(C)(C)C)c(O)c(C(C)(C)C)c1	103%	98.2%	104%	99.9%	108%	74%	83.2%	95.9%	88.9%	99.8%	90.4%	87.5%	87.5%	111%	98%	88.5%	91.9%	100%	94.1%	
CC(=Nc1ccccc1)C1=C(O)C(Cc2ccc(O)cc2)NC1=O (configuration not stated)	2.24% (active)	15.5%	39.6%	19.8%	4.41% (active)	-10.1% (active)	-27.1% (active)	-27.7% (active)	9.29% (active)	-28.6% (active)		58.6%	11.3%		11.5%	-41.1% (active)	-33.7% (active)		0.122% (active)	-71% (active)
CCCCn1c(C)nc2ccc(Nc3nc(N4CCN(C)CC4)nc4nc[nH]c34)cc21	95.5%	93%	91.3%	90.9%	104%	64.8%	87.2%	94.2%	92.8%	91.8%	83.2%	102%	86.2%	95%	73.2%	105%	87.6%	101%	107%	
COc1cnc2c(c1)C(=O)c1c-2n(CCCN2CCC(O)CC2)c(=O)c2cc(Cl)ccc12	11.8%	39.3%	46.4%	23.6%	-60.8% (active)	77.3%	32.4%	-65.8% (active)	4.34% (active)	22.8%	-38.7% (active)		-28.4% (active)	28.2%	34.7%	17.8%	14.7%		30.9%	47.1%
O=c1sn(-c2cccc3ccccc23)c(=O)n1Cc1ccccc1	100%	96.8%	102%	76.6%	101%	89.3%	74.4%	70.7%	107%	108%	9.59% (active)	96.5%	101%	99.3%	105%	105%	114%	89.2%	89.8%	
CCc1ccc(C2=C(O)C(=O)C(c3ccc(CC)cc3)=C(O)C2=O)cc1	-17.4% (active)	-3.98% (active)	-19.6% (active)	-12.8% (active)	-19.8% (active)	-47.9% (active)	-20.7% (active)	-58.3% (active)	0.0366% (active)	13.8%		-15.1% (active)	-0.828% (active)		0.61% (active)	-27.2% (active)	-71.8% (active)		4.98% (active)	5.7% (active)
N#Cc1c(C(F)(F)F)cc(Nc2ccc3nc(NCCN4CCCC4)oc3c2)n2c1nc1ccccc12	81%	82.8%	87.4%	75%	99.4%	51.2%	58.2%	56.7%	26.1%	89%	11.8%		32.7%	55.4%	78.8%	74.7%	86.4%		84.4%	38.7%
CCN(CC)CCCC(C)Nc1cc(-c2ccc(C(F)(F)F)cc2)c(C#N)c2nc3ccccc3n12 (configuration not stated)	18.6%	-39.6% (active)	38.9%	6.94% (active)	-18.8% (active)	68.8%	13.1%	17.1%	-83.3% (active)	7.4% (active)	-46.1% (active)		-38% (active)	-75.7% (active)	14.6%	-25.9% (active)	-75.1% (active)		-69.6% (active)	
CN1CCN(Cc2ccc(NC(=O)c3[nH]ncc3Nc3ncnc4sc5c(c34)CCCC5)cc2)CC1	-63.7% (active)	-51.9% (active)	-50.8% (active)	-72% (active)	-62.2% (active)	-21.1% (active)	-76.1% (active)	-58.2% (active)	-92.2% (active)	-86.7% (active)	-60.6% (active)	-75.4% (active)	-57.8% (active)	-92.9% (active)	-44.3% (active)	-87.9% (active)	-100% (active)		-95.2% (active)	
CNC(=O)c1ccc(Nc2ncc(C(F)(F)F)c(NCc3nccnc3N(C)S(C)(=O)=O)n2)cc1	-16.8% (active)	2.77% (active)	1.99% (active)	-23.5% (active)	0.647% (active)		-25.2% (active)	-14.4% (active)	8.71% (active)	7.63% (active)	10.6%	-1.87% (active)	3.13% (active)	-51.1% (active)	2.86% (active)	5.63% (active)	-42.7% (active)	-21.5% (active)	8.04% (active)	-66.2% (active)
COc1cc2c(c(OC)c1)C1c3ccccc3NC(=O)N1CC2 (configuration not stated)	24%	51.5%	34.9%	51.6%	11.3%		39.6%	22.7%	41.4%	13.2%	12.5%	28.5%	32.2%	9.03% (active)	48.2%	13.2%	-9.57% (active)	56.4%	-18.6% (active)	16.1%
CN(c1ncccc1CNc1nc(Nc2ccc3c(c2)CC(=O)N3)ncc1C(F)(F)F)S(C)(=O)=O	-18.1% (active)	8.79% (active)	-11.3% (active)	-13.3% (active)	-36.9% (active)		-22.4% (active)	2.18% (active)	11.3%	11.2%	4.58% (active)	-14.4% (active)	3.93% (active)	-43.3% (active)	2.36% (active)	11.8%	-36% (active)	-29.1% (active)	-23.9% (active)	-85.6% (active)
O=C1CC(c2ccc(Cl)cc2)c2ncn(-c3cccc(Cl)c3)c2N1 (configuration not stated)	72%	71%	91.6%	51.2%	34%	60.8%	27.6%	45.2%	55%	62.9%	23.8%	53.2%	48.3%		58.2%	47.6%	33%		21.6%	
Cc1ccc(NC(=O)c2ccc(CN3CC[C@H](N(C)C)C3)c(C(F)(F)F)c2)cc1Nc1nccc(-c2cncnc2)n1	13.2%	12.9%	26.2%	-0.939% (active)	4.17% (active)		-29.7% (active)	1.73% (active)	-54.7% (active)	30.6%	-19.6% (active)	-79.2% (active)	-34.5% (active)	-20.2% (active)	17.1%	-43.9% (active)	-89.6% (active)	-74.7% (active)	-61% (active)	-55.5% (active)
CN1CCN(CCCOc2cccc3nc(Nc4ccc(Cl)c(C(F)(F)F)c4)ccc23)CC1	18.8%	77.1%	15.9%	15.5%	-19.3% (active)		-40.6% (active)	6.87% (active)	-42.9% (active)	4.82% (active)	-41.3% (active)	34.1%	-44.5% (active)	14.7%	28.3%	-11% (active)	7.03% (active)	59.3%	-54.6% (active)	-61.6% (active)
N#Cc1c(NC(=O)c2cccs2)[n+]([O-])c2ccc(F)cc2[n+]1[O-]	98.5%	88.6%	99.1%	68.1%	99.1%		87%	106%	103%	103%	91.3%	92.4%	87.2%		101%	100%	98.1%		101%	86.1%
COC(=O)[C@@H](C)CNS(=O)(=O)N(c1cc(C(F)(F)F)cc(C(F)(F)F)c1)C1CCN(Cc2ccc(F)cc2)CC1	66.8%	70.1%	79%	79%	62.3%	47.8%	56.1%	54%	59.7%	92.9%		43.8%	71%		84.4%	81.1%	73.5%		58.5%	
Cc1cc2c(-c3nc4ccccn4c3N)c(O)c(O)cc2c(O)c1-c1c(C)cc2c(-c3nc4ccccn4c3N)c(O)c(O)cc2c1O	9.67% (active)	26%	29.3%	11.3%	7% (active)	-8.82% (active)	-3.16% (active)	16.4%	32.4%	26%	14.6%	-0.749% (active)	13.6%	25.3%	20.4%	2.67% (active)	14.9%		25.1%	
CC1(/C=N/NC(N)=S)NC(=O)NC1=O (configuration not stated)	98%	95.1%	107%	78.5%	105%	92.5%	71.2%	72.4%	105%	107%	89.4%	107%	99.2%		102%	108%	110%		103%	
COc1ccc(C2OC(c3cc(-c4cc5ccccc5o4)nn3-c3ccccc3)=NN2C(C)=O)cc1 (configuration not stated)	92.5%	91%	97.9%	91.4%	104%		83.4%	102%	92.9%	101%	93.1%	107%	95.9%		97.7%	100%	98.6%		99%	103%
O=C(Nc1ccc(Nc2ncnc3sc4c(c23)CCOC4)cc1)Nc1ccc(Cl)c(C(F)(F)F)c1	86%	103%	102%	116%	99.7%		66.5%	99.3%	107%	96.1%	88.5%	88.7%	95.2%	98.9%	99.4%	83.1%	63.8%	105%	77.7%	104%
